Bioassay records as filed in PubChem BioAssay.
TTR transcr act = increases transthyretin transcription; SH-SY5Y TTR promoter Gaussia luciferase, luminescence; 100% = recombinant luciferase protein wells; AID 1117267; activation, % at 16.7 µM; 1.3% of 92,000 active;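 active means activation above the mean of all tested compounds plus 3 SD, cut at about 9.5% in these data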;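 further: cells exposed to compounds for one day before reading; 0% = median of all test compound wells on the plate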
TTR inh HuH7 = counter-screen for TTR activators: TTR transcription inhibitors in HuH7 cells. shares compounds with TTR transcr act. HuH7 TTR promoter-Gaussia luciferase reporter, luminescence. inhibition, % at 16.7 µM. 4% of 1,100 active;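 active means average inhibition above the solvent-only control wells' mean plus 3 SD, cut at about 15% in these data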;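 further: 0% = cells with DMSO only and 100% = cells with inhibitor control FD; inhibitors lower well luminescence so higher value means more inhibition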
TTR act confirm = confirmation of human transthyretin transcription activators; activation, % at 16.7 µM; SHSY5Y TTR promoter Gaussia luciferase, luminescence; 100% = purified Lucia enzyme wells, no cells; 1,100 tested, under 10 active; shares compounds with TTR transcr act;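 active means mean activation above a set limit taken from the earlier primary screen, cut at about 11% in these data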;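 further: 0% = DMSO-treated cells and 100% = recombinant Lucia luciferase without cells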
An asterisk follows results filed as active. This is one part of a sample in which hits are shown more often than they occur.

What do the screens show for `CC/C(=N/NC(=O)CCC(=O)Nc1ccccc1OC)c1ccccc1`?
TTR transcr act: 5

Results for COc1ccc(NC(=O)CCCC(=O)O)cc1Cl ?
TTR transcr act: 0

How did O=C(Nc1cn(-c2ccccc2)nc1-c1ccc(Cl)cc1)c1ccccc1 do in these assays?
TTR transcr act: 0

What do the screens show for `CC(/C=C1\SC(=S)N(C(C(=O)O)c2ccccc2)C1=O)=C\c1ccccc1` (stereo not given)?
TTR transcr act: 0

What do the screens show for `C[C@@H]1CN([C@H](C)CO)S(=O)(=O)c2ccc(C#Cc3ccccc3)cc2O[C@H]1CN(C)C(=O)Nc1ccc2c(c1)OCO2`?
TTR transcr act: -2

How did CC(C)(C)OC(=O)NCCc1ccccc1/C=C/S(=O)(=O)NC1CCCC1 do in these assays?
TTR transcr act: 3

What do the screens show for `O=C(NC1CCOC1=O)OCc1ccccc1` (stereo not given)?
TTR transcr act: 2

What do the screens show for `Cc1cc2nc(-c3ccc(F)cc3)c(CC3CCCCC3)n2c(C)c1Br`?
TTR transcr act: 2

Results for Cc1cc(Br)cc2c1N(C)C(=O)C2(c1ccc(O)cc1)c1ccc(O)cc1 ?
TTR transcr act: 47*; TTR inh HuH7: -5; TTR act confirm: 2

How did Cc1ccccc1CSc1nnc(C)c(=O)[nH]1 do in these assays?
TTR transcr act: 0

What do the screens show for `CC1(C)C(CO)=CC(=O)C2=C1SCC(=O)N2`?
TTR transcr act: 11*; TTR inh HuH7: -9; TTR act confirm: 0

Results for C[C@@H]1CCCN1c1cccc2c1S(=O)(=O)N1CC[C@@H](C1)O2 ?
TTR transcr act: -1

What do the screens show for `O=C(O)CCc1ccc(-c2ccccc2)n1NC(=O)c1ccco1`?
TTR transcr act: 22*; TTR inh HuH7: -19; TTR act confirm: 0

Results for O=C(/C=C/C(=O)NCc1cccs1)NCc1cccs1 ?
TTR transcr act: -1

How did CCC(C)C(=O)Nc1ccc(OC)cc1OC (stereo not given) do in these assays?
TTR transcr act: 1

How did COC(=O)C[C@@H]1CC[C@@H](NS(=O)(=O)c2ccccc2OC)[C@@H](CO)O1 do in these assays?
TTR transcr act: 0

Results for COC(=O)[C@]12C[C@H](CC(=O)N3CCN(C(=O)c4ccco4)CC3)C(=O)N(Cc3cccc4ccccc34)C1=C[C@H](C(C)C)O[C@@H]2C1CC1 ?
TTR transcr act: 1

What do the screens show for `CCN1CCC(NC(=O)Nc2cccc(C(F)(F)F)c2)CC1`?
TTR transcr act: 19*; TTR inh HuH7: -14; TTR act confirm: 0

Results for Cc1cccc(NC(=O)CSc2nnc(C)n2Cc2ccccc2)c1 ?
TTR transcr act: 6

How did C=CCN1C(=O)[C@H](CC(=O)NCc2ccccc2)[C@@]2(C(=O)OCC)CCCC=C12 do in these assays?
TTR transcr act: 2

Results for CCOC(CCNC(=O)c1cn(-c2cccc(C)n2)cn1)OCC ?
TTR transcr act: 1

Results for Cc1cc(C)c(C(=O)C[n+]2cccc(C(N)=O)c2)c(C)c1 ?
TTR transcr act: 14*; TTR inh HuH7: -9; TTR act confirm: 0

What do the screens show for `CCc1ccccc1NS(=O)(=O)Cc1ccccc1`?
TTR transcr act: 1

What do the screens show for `CC(=O)Nc1ccc(S(=O)(=O)N(C)CC(=O)N2CCN(C(=O)c3ccco3)CC2)cc1`?
TTR transcr act: 0

How did COC(=O)[C@@]1(C)[C@H]2C(=O)N(Cc3ccccc3)C(=O)[C@H]2[C@H]2CN=C(SCc3ccccc3)N21 do in these assays?
TTR transcr act: 2

What do the screens show for `CC1CN(C(=O)c2ccccc2OCc2ccccc2Cl)CC(C)O1` (stereo not given)?
TTR transcr act: -1

What do the screens show for `Cc1nc(C)c(-c2ccc(SCc3ccc(Cl)cc3)nn2)s1`?
TTR transcr act: -2

How did O=C(CO/N=C/c1c(Cl)cccc1Cl)NNC(=O)c1cccc(Cl)c1 do in these assays?
TTR transcr act: 2

Results for Fc1ccccc1N1CCN(C(c2ccnc3ccccc23)c2nnnn2-c2ccc3c(c2)OCCO3)CC1 (stereo not given) ?
TTR transcr act: 1

What do the screens show for `CCCCCn1nnnc1C1(C)CSCC(=O)N1Cc1ccco1` (stereo not given)?
TTR transcr act: 8

What do the screens show for `Cn1c(SCCN2CCCCC2)nnc1-c1ccccc1Br`?
TTR transcr act: 14*; TTR inh HuH7: -7; TTR act confirm: 0

How did COc1ccc(NC(=S)NNC(=O)c2ccco2)c(OC)c1 do in these assays?
TTR transcr act: 1

How did COC(=O)C1(C)COP(=O)(NC23CC4CC(CC(C4)C2)C3)OC1 (stereo not given) do in these assays?
TTR transcr act: 1

What do the screens show for `CCOC(=O)C(NC(=O)NCc1cccc(C(F)(F)F)c1)(OCC)C(F)(F)F` (stereo not given)?
TTR transcr act: 0
